Screens deposited in PubChem by several laboratories.
EBV LMP1 NFkB: EBV LMP1-driven NF-kappaB luciferase reporter inhibitors, primary screen, cell-based, luminescence, single point; inhibition, % at 12.5 µM; hit rate 0.69% among 350,000; LMP1-induced NF-kappaB luciferase reporter cells; in the data active = inhibition above about 41%; inconclusive = no clear call, values can overlap the other calls;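 note: 0% = neutral control wells and 100% = reference inhibitor control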
Peg3 prom inh-1: Peg3 promoter-driven luciferase inhibitors, primary screen, cell-based, HeLa, luciferase luminescence. HeLa PEG-Prom luciferase reporter, overnight. inhibition, % at 20 µM. hit rate 1.7% among 360,000;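 active = inhibition of at least 50% at 20 µM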
Shn3 inh set2: reduction of Shn3 3'UTR firefly luciferase signal, primary screen, Schnurri-3 inhibitor project, cell-based, Clone20 osteoblasts, set 2; Clone20 osteoblast Shn3 3'UTR firefly luciferase, 24 h; inhibition, % at 12.5 µM; hit rate 0.52% among 360,000; AID 588674, 2011;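 active = mean inhibition of at least 75% with every replicate also reaching 75%; inconclusive = mean inhibition at least 75% but some replicate below; inactive = mean inhibition below 75%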;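 note: 0% = median of neutral control wells and 100% = pilot-screen positive control compound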
KKLEB cytotox: cytotoxicity in KKLEB CF airway cells, primary screen, cytotoxicity control for CF NF-kB inhibitor project, cell-based, uHTS, fluorescence assay plates | KKLEB CF airway cells viability, ATPlite luminescence, overnight; hits give low values; cells stimulated with P. aeruginosa culture filtrate | activity change (cytotoxicity), % at 5 µM | hit rate 0.36% among 360,000;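 active = corrected activity change at or below -50% at 5 µM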
TRPM1 prom inh: inhibitors of MITF-dependent TRPM1 promoter reporter, primary screen, cell-based, SK-MEL-5, single point, luciferase. inhibition, % at 12.5 µM. SK-MEL-5 TRPM1 promoter luciferase, 24 h. hit rate 0.83% among 330,000;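 active = mean inhibition across replicates of 60% or more, whatever share of single replicates reaches that level; inconclusive = some that reach 60%, reason not given; inactive = mean inhibition across replicates below 60%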
CF NFkB inh: inhibitors of PAF-induced NF-kB signaling, primary screen, cell-based, GFP fluorescence, uHTS; inhibition, % at 5 µM; KKLEB NF-kB-GFP reporter, GFP fluorescence overnight; hit rate 0.86% among 360,000;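 active = at least 50% inhibition at 5 µM, scaled per plate between neutral and stimulator controls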;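 note: PAF is a Pseudomonas aeruginosa culture filtrate used as stimulus; plate controls were PAF-stimulated DMSO wells for no effect and unstimulated DMSO wells for full effect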
Peg3 prom inh-2: Peg3 promoter reporter inhibitors, retest, confirmation, cell-based, HeLa, luciferase reporter, single concentration; HeLa PEG-Prom luciferase reporter, luminescence, overnight; AID 602417, 2012; shares compounds with Peg3 prom inh-1; inhibition, % at 20 µM; hit rate 84% among 1,300;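 active = at 20 µM dose, 40% or more inhibition averaged across four replicates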
The depositor's hits bear a star; ? = inconclusive; nt = not tested or not shown. Most compounds without a hit are left out; they make up all but 2.9% or so of the library.

SMILES	EBV LMP1 NFkB	Peg3 prom inh-1	Shn3 inh set2	KKLEB cytotox	TRPM1 prom inh	CF NFkB inh	Peg3 prom inh-2
O=C(Nc1ccc(F)c(Cl)c1)c1cc(C2CCCCN2C(=O)c2ccc(Cl)cc2)on1 (centres undefined)	nt	16	10	-10	nt	6	nt
Cc1cc(C)c2nc(N(CCCN(C)C)C(=O)c3ccc(S(=O)(=O)N4CCCCCC4)cc3)sc2c1	0	80*	22	-16	19	12	99*
C[C@H](CO)N1C[C@H](C)[C@@H](CN(C)CC2CC2)OCc2cnnn2CCCC1=O	21	-6	5	-7	nt	4	nt
Cc1[nH]c2ccccc2c1CC#N	4	5	nt	1	0	-12	nt
O=C(CNC(=O)C(c1ccccc1)c1ccccc1)N/N=C/c1ccc(O)cc1O	17	51*	79	-6	38	27	65*
OC(c1ccc(Cl)c(F)c1)c1ncc(-c2cccc3ccccc23)[nH]1 (centres undefined)	nt	46	2	-35	nt	34	nt
CC(C)(C)N1C(=O)c2ccc(C(=O)Nc3ccc(C(=O)O)cc3)cc2C1=O	-9	11	4	-7	-5	10	nt
CC(C)N1CCc2c(sc(NC(=O)c3nc4ccccc4s3)c2C(N)=O)C1	10	-39	12	-14	-8	-18	nt
CC(=O)c1ccccc1-c1csc2ncnc(Sc3nnnn3C)c12	-46	54*	-14	-27	6	43	7
Cc1cccc(N(C(=O)CNC(=O)c2ccco2)C(C(=O)NC2CCCCC2)c2cccnc2)c1 (centres undefined)	2	-9	-7	-3	5	0	nt
C(=C\c1ccccn1)/c1ccccn1	-14	-189	-42	8	-16	-6	nt
O=C(c1cccs1)N1CCN(Cc2nc(-c3ccccc3)no2)CC1	-3	-44	-23	-9	nt	17	nt
CCCCC(=O)NC(c1ccccc1Cl)c1ccc2cccnc2c1O (centres undefined)	72*	58*	88*	-11	71*	2	65*
O=C(Cc1cccs1)N/N=C\c1ccc([N+](=O)[O-])s1	-6	-37	14	6	52	5	nt
CN=c1scc(-c2ccccc2F)n1/N=C/c1ccc[nH]1	82*	91*	73	-55*	90*	-17	92*
O=C1OCCC1Sc1nnc(-c2ccc(Cl)cc2Cl)o1 (centres undefined)	50*	71*	28	-14	40	9	63*
COc1cc(NC(=O)CN2C(=O)COc3ccccc32)cc(OC)c1	0	15	8	-16	8	10	nt
COc1cc2nc(N(CCCN(C)C)C(=O)c3ccc(S(=O)(=O)N4CCc5ccccc54)cc3)sc2cc1OC	-11	-15	-5	-5	5	-4	nt
CC(=O)NC(c1ccc(C)cc1)c1cc(Cl)c2cccnc2c1O (centres undefined)	29	65*	87*	3	43	-13	56*
CC(=O)n1cc(N(C(=O)CCl)c2ccc(C)cc2)c2ccccc21	-13	109*	nt	-103*	74*	93*	101*
Cc1sc2ncnc(SCC(=O)N3CCC(c4noc5ccc(F)cc45)CC3)c2c1C	3	-7	5	-11	-3	-3	nt
COc1ccc(N=CC2=C(O)c3ccccc3C2=O)c(OC)c1	57*	74*	44	-77*	76*	-15	21
COCC(=O)N(C)C[C@@H]1Oc2ncc(Br)cc2C(=O)N([C@@H](C)CO)C[C@H]1C	3	3	-6	-12	nt	10	nt
COc1ccc(CNn2c(-c3cccc(C)c3)nc3ccccc3c2=O)cc1OC	5	57*	14	-5	6	-5	38
NC(N)=N/N=C/c1ccc(OCc2ccccc2)c(OCc2ccccc2)c1	-24	103*	67	-53*	82*	45	99*
SMILES	EBV LMP1 NFkB	Peg3 prom inh-1	Shn3 inh set2	KKLEB cytotox	TRPM1 prom inh	CF NFkB inh	Peg3 prom inh-2
COCCn1c(C)cc(C(=O)COc2ccc(C)nc2[N+](=O)[O-])c1C	45*	66*	58	5	36	-19	72*
C[C@@H]1CN([C@H](C)CO)C(=O)CCCn2nncc2CO[C@@H]1CN(C)S(=O)(=O)c1ccc(-n2cccn2)cc1	3	-2	2	14	nt	-3	nt
CCn1c(C)cc(C(=O)COC(=O)c2ccccc2[N+](=O)[O-])c1C	87*	94*	94*	-67*	97*	5	91*
C=CCN=C1NN=C(c2cc(C)n(CC=C)c2C)CS1	53*	74*	72	1	84*	4	82*
NC(C(=O)O)C1ON=C(Cl)C1O (centres undefined)	-4	59*	-5	-3	25	-1	62*
COc1cc2nc(CN3CCN(S(=O)(=O)c4ccccc4[N+](=O)[O-])CC3)[nH]c(=O)c2cc1OC	-6	-4	5	0	nt	-6	nt
CCc1ccc(NC(=O)C(=O)NCC2CCCN2S(=O)(=O)c2ccccc2)cc1 (centres undefined)	4	7	26	21	7	-7	nt
CCOC(=O)Cn1c2ccc(OC)cc2c2nc3ccccc3nc21	3	88*	4	-46	27	26	33
C=CC1=CCN(S(=O)(=O)C(C)(C)C)[C@H]1CCO	-1	-3	4	-6	nt	-3	nt
CN[C@@H](CO)C(=O)NC[C@H]1O[C@@H](n2cc(C)c(=O)[nH]c2=O)C[C@@H]1O	4	-12	-2	16	nt	-7	nt
CCC(=O)NC(c1cccs1)c1cc([N+](=O)[O-])c2cccnc2c1O (centres undefined)	8	53*	28	-5	0	26	54*
O=C(N/N=C/c1sc(N2CCOCC2)nc1-c1ccccc1)c1cccc(S(=O)(=O)N2CCCC2)c1	11	66*	90*	5	52	-26	66*
O=C(CCCCCn1c(=S)[nH]c2ccc(Br)cc2c1=O)NCC1CCCO1 (centres undefined)	2	18	28	6	-1	-8	nt
O=C(CSc1nnc(C2CC2)n1C1CC1)N1CCN(c2ccc(O)cc2)CC1	1	3	-4	-1	nt	-2	nt
COc1ccc(C(=O)NCC(=O)OCc2c(Cl)cccc2Cl)cc1OC	2	-21	-4	4	-16	-4	nt
